# Data taken from PubChem BioAssay AID743446 (Broad Institute, 2014).
# Potency and affinity values are given separately. Calls of active or inactive are those of the source. The rule behind the calls is not given here.
# Experiment: HEK293 cell cytotoxicity, dose response, cytotoxicity control, plate reader, cherry-picked samples (AID 743446)
# Settings: active compounds read low; at 26 µM unless noted
row,Compound,max activity
1,Cc1ccc(C(=O)CN2C(=O)c3ccccc3S2(=O)=O)cc1,11.6% [at 3 µM] (inactive)
2,Cc1csc(NC(=O)c2cnc3ccccc3n2)n1,87.3% (inactive)
3,Cc1ccc(CNS(=O)(=O)c2ccc3c(c2)CCN3C(=O)CCCC(=O)O)cc1,14.5% [at 6 µM] (inactive)
4,O=C(NCCc1ccc(Cl)cc1)c1ccc2c(c1)OCCO2,19.7% [at 0.8 µM] (inactive)
5,CO[C@@H]1CN(C)C(=O)c2cc(NC(C)=O)ccc2OC[C@@H](C)N(Cc2ccc(F)cc2)C[C@@H]1C,59.8% [at 0.05 µM] (inactive)
6,Cc1cnc(NC(=O)COc2ccccc2Cl)s1,11.6% (inactive)
7,Cc1ccc(-n2cc(CN(C)Cc3nccn3C)c(-c3cccc(C)c3)n2)cc1,22.6% [at 1.6 µM] (inactive)
8,O=C(COC(=O)c1ccccc1C(=O)c1ccc(Cl)c([N+](=O)[O-])c1)NC1CC1,8.38% [at 6 µM] (inactive)
9,CC(=O)Nc1cccc(-c2ccnc3c2CC(C(=O)NCc2cccnc2)O3)c1 (stereo not drawn),0% [setting not given] (inactive)
10,CCn1c(C)cc(C(=O)CN2C(=O)c3ccccc3S2(=O)=O)c1C,-18.9% [at 6 µM] (inactive)
11,CCCCc1ccc(NC(=O)c2cnccn2)cc1,-14.3% [at 3 µM] (inactive)
12,Cc1cnc(NC(=O)c2sc3ccccc3c2Cl)s1,35.5% [at 6 µM] (inactive)
13,N#C[C@@H]1[C@H](c2ccc(C#Cc3cccc(F)c3)cc2)[C@@H](CO)N1C(=O)C1CC1,10.4% [at 12 µM] (inactive)
14,Nc1c(C(=O)Nc2cccc(C(=O)O)c2)sc2nc3c(cc12)CCCC3,-12.6% [at 0.1 µM] (inactive)
15,Fc1ccc(-n2nnc(-c3cnc4ccccc4c3)n2)cc1,26.8% [at 1.6 µM] (inactive)
16,C[C@H]1CCCCO[C@@H](CN(C)C(=O)Nc2ccc3c(c2)OCO3)[C@@H](C)CN([C@@H](C)CO)C(=O)c2cc(NC(=O)NC3CCCCC3)ccc2O1,26.2% [at 23.5 µM] (inactive)
17,O=C(NCCc1ccccc1)c1ccc2c(c1)OCO2,21.8% [at 12 µM] (inactive)

row,Compound,max activity
1,O=C(Nc1ccc(Cl)c(S(=O)(=O)N2CCOCC2)c1)c1ccc2c(c1)OCCO2,-8.36% [at 3 µM] (inactive)
2,COc1ccc(-c2cc(C(=O)N3CCOCC3)no2)cc1,-14.8% (inactive)
3,CC(=O)Nc1ccc(S(=O)(=O)c2ccnc3cc(Cl)ccc23)cc1,-26.3% [at 12 µM] (inactive)
4,O=C(NCCc1ccccc1)c1ccc2nccnc2c1,9% (inactive)
5,CCOc1ccc(C(=O)Nc2nnc(SCC(=O)NCC3CCCO3)s2)cc1 (stereo not drawn),27.5% [at 3 µM] (inactive)
6,CCOC(=O)c1sc(NC(=O)Nc2ccccc2F)nc1C,-21.8% [at 0.05 µM] (inactive)
7,COc1ccc(C(=O)Nc2nnc(-c3ccco3)s2)cc1,-21.3% [at 3 µM] (inactive)
8,O=C(Cc1ccccc1Cl)Nc1cccnc1,17.2% [at 0.1 µM] (inactive)
9,C[C@@H]1CN([C@@H](C)CO)C(=O)c2cc(NS(C)(=O)=O)ccc2O[C@@H](C)CCCCO[C@@H]1CN(C)Cc1ccc(C(F)(F)F)cc1,-12.9% [at 0.1 µM] (inactive)
10,C[C@H](CO)N1C[C@H](C)[C@H](CN(C)Cc2ccccc2)Oc2c(NS(=O)(=O)c3cn(C)cn3)cccc2C1=O,13% [at 1.6 µM] (inactive)
11,C[C@H](CO)N1C[C@H](C)[C@H](CN(C)C(=O)Nc2cccc3ccccc23)OCCCC[C@H](C)Oc2ccc(NC(=O)C3CCCCC3)cc2C1=O,31.6% [at 12 µM] (inactive)
12,O=C1CC(c2ccc3c(c2)OCO3)Sc2nc3ccccc3n21 (stereo not drawn),-8.84% [at 0.38 µM] (inactive)
13,CC(=O)N1CCCCN2[C@H](CO)[C@H](c3ccc(-c4cccc(C)c4)cc3)[C@@H]2C1,30.5% [at 1.6 µM] (inactive)
14,Cc1ccc(S(=O)(=O)N2[C@@H](CO)CO[C@H]2CC(=O)OCc2ccccc2)cc1,42.9% [at 12 µM] (inactive)
15,C[C@@H]1CN([C@@H](C)CO)C(=O)c2cccc(NC(=O)Nc3ccc(C(F)(F)F)cc3)c2O[C@H]1CN(C)C(=O)Nc1cccc2ccccc12,14.8% [at 6 µM] (inactive)
16,Cc1ccc(NC(=O)c2ncn(CC(=O)N3CCN(c4ccccn4)CC3)n2)cc1C,-13.4% [at 0.195 µM] (inactive)
